Assay outcomes deposited in PubChem BioAssay by National Center for Advancing Translational Sciences (NCATS).
Shown are actives, neighbours in structure and some others; about 12% of the full set was active somewhere.
HP1b binding inh = HTS for Inhibitors of HP1-beta Chromodomain Interactions with Methylated Histone Tails; Potency, µM (top dose mostly 114 µM), for the others: top-dose activity change, negative = inhibition, hits mostly inhibitors; Chromobox protein homolog 1 (Homo sapiens), P83916; AlphaScreen HP1-beta / biotin-H3K9me3 peptide binding; actives 0.56% (n = 390,000); note: nearly all actives have a fitted effect of over 70% in size
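AlphaScreen: HP1-beta (50 nM) preformed 30 min with biotin-H3(1-18)K9me3 peptide (50 nM) in PBS pH 7.4, 0.01% Tween-20. Compound added for 30 min at RT, then streptavidin donor/nickel chelate acceptor beads (10 ug/mL) for 30 min.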
G9a inh = qHTS Assay for Inhibitors of Histone Lysine Methyltransferase G9a | Histone-lysine N-methyltransferase EHMT2 (Homo sapiens), Q96KQ7 | G9a H3K9 monomethylation, AlphaScreen, 2 h | Potency, µM (top dose mostly 102 µM), for inactives: at the top dose activity, negative = inhibition, hits mostly inhibitors | actives 8.8% (n = 350,000); note: % is set by controls: 0 for no effect and ±100 for the full control effect; nearly all actives have a fitted effect of over 75% in size
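Compounds were preincubated with 20 nM G9a for 15 min, after which biotinylated H3K9 peptide (500 nM) and SAM (20 uM) started a 2 h room-temperature reaction. Monomethylated product was quantified by antibody-based AlphaScreen chemiluminescence.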
L3MBTL1 inh = qHTS Assay for the Inhibitors of L3MBTL1. Lethal(3)malignant brain tumor-like protein 1 (Homo sapiens), Q9Y468. AID 485360, 2010. Potency, µM (titrated, usually from 57.1 µM), for the others: at the highest dose activity, negative = inhibition, hits mostly inhibitors. actives 0.66% (n = 230,000). AlphaScreen L3MBTL1–H3K9me1 peptide binding; note: % is set by controls: 0 for no effect and ±100 for the full control effect; nearly all actives have a fitted effect of over 60% in size
Target sequence (Q9Y468 whole entry, looked up): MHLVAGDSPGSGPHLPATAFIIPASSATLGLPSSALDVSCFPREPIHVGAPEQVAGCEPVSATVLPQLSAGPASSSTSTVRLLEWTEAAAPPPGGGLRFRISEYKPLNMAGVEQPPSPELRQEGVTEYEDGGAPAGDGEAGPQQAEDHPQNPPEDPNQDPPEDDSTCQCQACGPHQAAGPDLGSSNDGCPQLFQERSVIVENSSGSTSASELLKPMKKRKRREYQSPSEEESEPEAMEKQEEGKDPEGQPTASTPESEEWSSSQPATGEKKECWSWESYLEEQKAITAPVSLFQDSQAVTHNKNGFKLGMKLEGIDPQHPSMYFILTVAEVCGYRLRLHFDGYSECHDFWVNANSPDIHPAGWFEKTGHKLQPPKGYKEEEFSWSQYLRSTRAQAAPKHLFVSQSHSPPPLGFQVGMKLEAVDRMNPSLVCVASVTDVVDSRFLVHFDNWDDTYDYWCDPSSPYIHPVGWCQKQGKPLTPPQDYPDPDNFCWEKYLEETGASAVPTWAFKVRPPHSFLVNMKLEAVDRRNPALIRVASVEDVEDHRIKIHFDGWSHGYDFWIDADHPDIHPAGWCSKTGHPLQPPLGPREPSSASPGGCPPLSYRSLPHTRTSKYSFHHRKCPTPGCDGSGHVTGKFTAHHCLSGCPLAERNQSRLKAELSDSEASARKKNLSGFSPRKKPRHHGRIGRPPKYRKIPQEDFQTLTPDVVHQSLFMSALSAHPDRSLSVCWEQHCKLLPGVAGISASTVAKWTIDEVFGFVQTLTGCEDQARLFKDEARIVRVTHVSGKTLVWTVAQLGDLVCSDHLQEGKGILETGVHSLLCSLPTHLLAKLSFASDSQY
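Displacement of a biotinylated histone H3(1-15) peptide monomethylated at Lys9 (75 nM) from L3MBTL1 (50 nM) was measured by AlphaScreen after a 30 min room-temperature compound incubation; cefsulodin titration served as intraplate control.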
BAZ2B inh = qHTS Assay for Inhibitors of BAZ2B | AlphaScreen BAZ2B-H3K14Ac peptide displacement | actives 4.4% (n = 360,000) | Bromodomain adjacent to zinc finger domain protein 2B (Homo sapiens), Q9UIF8 | Potency, µM (doses to about 114 µM), inactives show top-dose activity change, negative = inhibition, most hits filed as inhibitors; note: % is set by controls: 0 for no effect and ±100 for the full control effect; nearly all actives have a fitted effect of over 60% in size
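BAZ2B (50 nM) with biotin-H3(5-23)K14Ac peptide (50 nM) in PBS pH 7.4, 0.01% Tween-20, preformed 30 min, then compound 30 min at room temperature; top concentration 110uM. AlphaScreen streptavidin donor/nickel chelate acceptor beads (10 ug/mL final), 20 min dark, signal read.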
JMJD2A Tudor = qHTS Assay for Inhibitors of JMJD2A-Tudor Domain; Lysine-specific demethylase 4A (Homo sapiens), O75164; AlphaScreen JMJD2A-Tudor / H3K4me3 peptide binding; Potency, µM (highest dose often 114 µM), without a hit: at the highest dose activity change, negative = inhibition, most hits filed as inhibitors; actives 4.4% (n = 390,000); AID 504339, 2011; note: % is set by controls: 0 for no effect and ±100 for the full control effect; nearly all actives have a fitted effect of over 50% in size
Sfp inh = qHTS Assay for Inhibitors of Bacillus subtilis Sfp phosphopantetheinyl transferase (PPTase) | 4'-phosphopantetheinyl transferase ffp (Bacillus subtilis), Q9F4F7 | Biochemical Sfp PPTase activity, qHTS | Potency, µM, for the others: largest response in the series, negative = inhibition, usual class: inhibitors | actives 3.5% (n = 310,000) | AID 1490, 2009;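 note: the enzyme is Sfp with the accession as filed and its product quenches rhodamine fluorescence; 0% = enzyme reaction without inhibitor and -100% = no enzyme wells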
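Step 1, compound plus 15 nM Sfp-PPTase, 15 min, room temperature. Step 2, add rhodamine-CoA (5 uM) and BHQ-2-YbbR (12.5 uM). Step 3, read 525/598 nm fluorescence at 0 and 30 min.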
Starred values were filed as active, the others as inactive; ? = inconclusive; . = not tested or not shown; [ ] = remark or other dose. Calls come from the whole dose curve; as a rule, active = well fitted curve in the direction sought with a large enough effect; inconclusive = small, poorly fitted or top-dose-only effect, or another doubt; inactive = no such curve, though single readings can be large; an effect the other way counts as inactive or inconclusive. Potency is the fitted concentration of half-maximal effect.

SMILES	HP1b binding inh	G9a inh	L3MBTL1 inh	BAZ2B inh	JMJD2A Tudor	Sfp inh
COc1ccc2c(c1)CCc1sc(NC(=O)c3ccc(C)cc3)nc1-2	23%	6%	7%	-20%	-16%	5%
O=[N+]([O-])c1cc2oc3c(c2c(C=NCc2ccncc2)c1O)CCCC3	?	?	?	35µM*	56µM*	?
Cc1cc(OCC(O)CN2CCN(c3cccc(Cl)c3)CC2)ccc1Cl (stereo unspecified)	6%	-9%[59 µM]	.	-13%	79µM*	.
CCN1CCN(CC(O)COc2cccc(OC)c2)CC1 (stereo unspecified)	25%	56µM*	-8%	-4%	-29%	11%
COc1ccc(O)c(/C=N/N2CCCCC2)c1	4%	50µM*	.	50µM*	50µM*	8%
COc1ccc(N2C(=O)CC(Nc3ccc(C(=O)O)cc3)C2=O)cc1OC (stereo unspecified)	62%	40µM*	8%	-17%	10%	13%
Cc1c(NN=C(C#N)C#N)c(=O)n(-c2ccccc2)n1C	27%	10µM*	.	-34%	-5%	-76%
CCOc1ccc(CSC(CC(=O)O)C(=O)O)cc1 (stereo unspecified)	47%	.	0%	79µM*	-4%	-6%
CCc1ccc(C(=O)NC2=NC(c3ccccc3F)CC(=O)N2)cc1 (stereo unspecified)	45%	8%[59 µM]	.	-20%	-5%	.
Cc1ccc(N(CC(=O)NCCSCc2ccco2)S(=O)(=O)c2ccc(F)cc2)cc1	-13%	0%	-20%	-29%	-35%	-25%
CCS(=O)(=O)c1ncc(Cl)c(C(=O)Nc2ccc(C)cc2)n1	25%	.	16%	?	-8%	?
Cc1cccc(-c2cc3nc4c(c(NCc5ccco5)n3n2)CCCC4)c1	-13%	0%[59 µM]	-8%	-7%	79µM*	50µM*
Cc1ccc(C)c(-c2cc(C(=O)NNC(=S)NCC(C)C)c3ccccc3n2)c1	-9%	10µM*	-10%	-4%	-20%	7%
CCOC(=O)C1=C(N)Oc2cc(C)n(C)c(=O)c2C1c1ccncc1 (stereo unspecified)	20%	50µM*	-2%	-3%	8%[57.1 µM]	6%
Cc1ccc(CNC(=O)CCS(=O)(=O)c2ccc(Cl)cc2)cc1	33%	-17%	-3%	1%	-12%	16%
OCC(O)CS (stereo unspecified)	.	19%[59 µM]	.	.	.	15%
O=C(CSc1nnc(CNC(=O)c2ccco2)o1)Nc1ccccc1F	-9%	25µM*	.	-11%	-14%	40µM*
Cc1cc(C)n2ncc(C(=O)Nc3ccc(Cl)c(Cl)c3)c2n1	?	40µM*	-3%	-11%	-25%	-26%
O=C(NCC(=O)N(Cc1cccs1)C(C(=O)NC1CCCC1)c1ccncc1)c1ccco1 (stereo unspecified)	27%	?	-2%[11.4 µM]	?	1%	25µM*
Cc1ccc(C2=NN(C(=O)CSc3nc4ncc(Cl)cc4[nH]3)C(c3ccco3)C2)cc1 (stereo unspecified)	11%	22µM*	?	.	-18%	45µM*
O=C(CSc1nnc(-c2ccncc2)o1)Nc1nncs1	18%	15%	.	-22%	32µM*	-7%
CCOC(=O)c1cc(-c2ccc(F)cc2)n(CCC(=O)Nc2cc(OC)cc(OC)c2)c1C	?	?	.	-14%	?	.
CC(NC(=O)c1ccc2c(c1)CCN2S(=O)(=O)c1ccccc1)c1ccccc1 (stereo unspecified)	28%	2%[59 µM]	.	5%	-3%	.
COc1ccc(C(CNC(=O)c2ccc(-c3ccccc3Cl)o2)N2CCOCC2)cc1 (stereo unspecified)	-9%	45µM*	-17%	?	-35%	.
Cc1cccc(C)c1NC(=S)Nc1c(C)n(C)n(-c2ccccc2)c1=O	34%	0.79µM*	-1%	-7%	-19%	7%
SMILES	HP1b binding inh	G9a inh	L3MBTL1 inh	BAZ2B inh	JMJD2A Tudor	Sfp inh
CC(C)(C)C(=O)[C@@H]1[C@@H]2C(=O)N(C3CCCCC3)C(=O)[C@@H]2[C@H]2c3ccccc3C=CN12	46%	10µM*	.	-15%	?	-18%
COc1ccc(N(C(=O)c2ccco2)C(C(=O)NC2CCCC2)c2cc(OC)c(OC)c(OC)c2)cc1 (stereo unspecified)	26%	-1%	.	1%	-2%	24%
O=C(N/N=C/c1ccccc1Cl)c1nc2ccc([N+](=O)[O-])cc2c(=O)[nH]1	-16%	?	4%	-17%	25µM*	24%
COc1cc(NC(=O)C2C3CCC(O3)C2C(=O)O)cc(OC)c1 (stereo unspecified)	45%	.	-1%	12%	-6%	-4%
Clc1ccc(/C=C/c2nc3ccccc3[nH]2)c(Cl)c1	59%	23%	21%	10%	-4%	3%
Cc1cc(C)n(CCNC(=O)C2CCC(=O)N(Cc3ccc(Cl)cc3)C2)n1 (stereo unspecified)	29%	-13%	.	-2%[57.1 µM]	-6%	20%
CC[C@H](C)C1NC(=O)[C@H](CC(=O)O)NC(=O)c2cc([N+](=O)[O-])cc(I)c2NCCC(C(N)=O)NC1=O (stereo partly specified)	25%	?	-15%	-32%	-20%	21%
Cc1cccc(NS(=O)(=O)c2nnc(NC(=O)CC(C)C)s2)c1	44%	11%	.	8%	-4%	6%
CC(=O)Nc1ccc(NC(=O)c2ccccc2N(C)S(=O)(=O)c2ccccc2)cc1	-8%	17%[0.501 µM]	3%[2.29 µM]	10%	-10%	18%
CN(C)c1ccc(C2C=C(c3ccc(Cl)cc3OC(F)F)Nc3ncnn32)cc1 (stereo unspecified)	-25%	35µM*	-14%	?	45µM*	-18%
Cc1ccc(Cn2c(=O)n(Cc3ccccc3)c(=O)c3oc4ccccc4c32)cc1	25%	-9%[59 µM]	.	-13%	-10%	.
O=S(=O)(c1ccc(N2CCOCC2)c(Cl)c1)N1CCOCC1	31%	3%	.	1%	-5%	13%
CC[C@H](C)[C@H](NC(=O)[C@H](CCCN=C(N)N)NC(=O)[C@H](CCCN=C(N)N)NC(=O)[C@H](CC(C)C)NC(=O)[C@H](Cc1ccccc1)NC(=O)CNC(=O)CN)C(=O)N[C@@H](CCCN=C(N)N)C(=O)N1CCC[C@H]1C(=O)N[C@@H](CCCCN)C(=O)N[C@@H](CC(C)C)C(=O)N[C@@H](CCCCN)C(=O)O	.	12%[59 µM]	.	.	.	17%
CCC(=O)N1CCc2cc(Br)cc(S(=O)(=O)NCCc3ccc(OC)c(OC)c3)c21	40%	-3%[59 µM]	.	0%	1%	.
COC(=O)c1cc(S(=O)(=O)N2CCCCC2)ccc1N1CCOCC1	23%	50µM*	9%	4%	-6%	.
COc1ccccc1CN1[C@@H](CC(C)=O)c2cc(C(F)(F)F)ccc2S1(=O)=O	38%	.	.	.	-9%	.
